Assay results reported in PubChem BioAssay (NCATS).
Results filed as inconclusive are left out. Activity calls are given as the source filed them. Unless noted, the call rests on the fitted dose curve; in most records, active means well fitted curve in the direction sought with a large enough effect; inconclusive means small, poorly fitted or top-dose-only effect, or another doubt; inactive means no such curve, though single readings can be large; an effect the other way counts as inactive or inconclusive.

What was measured:
[1] = qHTS assay for small molecule disruptors of the mitochondrial membrane potential - 5 hr assay (AID 651755; calls by dose curve; further: on the % scale 0 is the no-effect control and ±100 the full control effect; nearly all actives have a fitted effect of over 40% in size)
Summary of the method: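 Membrane-potential dye readout: red aggregate (540 ex/590 em) versus green monomer (490 ex/535 em) fluorescence after 30 min dye loading, following 5 hr compound exposure at 37C of overnight-plated HepG2 cells.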

[2] = target: Tumor necrosis factor (Homo sapiens) (UniProt P01375); assay: qHTS assay to identify small molecules that stimulate Tumor Necrosis Factor-alpha (TNF-alpha) secretion (AID 651757; active means well fitted curve in the direction sought with a large enough effect in the signal ratio; the % refers to the signal ratio; further: 0% is about no effect)
Summary of the method: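 Human monocytic THP-1 cells are plated, treated with compound and held at 37 C for 17 hrs. Labeled anti-TNF-alpha antibody mixture is then added; after 3 hr at room temperature, TR-FRET signal reports secreted TNF-alpha.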

[3] = qHTS assay to identify small molecules that stimulate interleukin-8 (IL-8) secretion (AID 651758; active means well fitted activation curve with a large enough effect in the signal ratio; the % refers to the signal ratio; further: 0% is about no effect)
Summary of the method: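 Secreted IL-8 measured homogeneously by TR-FRET (two labelled anti-IL-8 antibodies, 1-3 h at room temperature) after a 16 h, 37 C compound treatment of THP-1 cells at 2000 cells/well.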

[4] = target: Nuclear receptor ROR-gamma (Homo sapiens) (UniProt P51449); assay: qHTS assay for small molecule antagonists of the retinoid-related orphan receptor gamma (ROR-gamma) signaling pathway (AID 651802);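 further: CHO cells with doxycycline-induced ROR-gamma expression; series mostly up to about 92 µM; on the % scale 0 is the no-effect control and ±100 the full control effect; nearly all actives have a fitted effect of over 60% in size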
Summary of the method: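 Steps: cells dispensed; compound or DMSO transferred by pin tool; doxycycline added to induce the ROR response element-driven luciferase; plates held 16hr at 37C; ONE-Glo added and luminescence measured.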

[5] = target: Arylsulfatase A (Homo sapiens) (UniProt P15289); assay: qHTS screen for enhancers of Arylsulfatase A (ASA1): LOPAC Validation Assay (AID 720538); conditions: outcome: dose series up to 57.5 µM
Summary of the method: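 First, ASA-I179S fibroblasts from an MLD patient adhered for 6 hrs. Next, compounds were added for 48h. Then pNCS substrate (0.5mM final) with lysis buffer reacted 14h at room temperature before NaOH stop and fluorescence measurement.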

[6] = qHTS for compounds that reverse cellular toxicity of Amyloid beta (A-beta) peptide in yeast: LOPAC Validation Assay (AID 720559);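 further: plate controls were DMSO for no effect and equimolar ferric chloride plus clioquinol rescue for full effect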
Summary of the method: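 Activity is expressed relative to DMSO and an equimolar ferric chloride/clioquinol mix. Compounds were pinned into medium with A-beta-expressing yeast, grown 48 hr at 30 C, then read by absorbance at 600 nm.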

[7] = qHTS for Activators of Parkin Expression: LOPAC Validation Assay (NLuc Reporter) (AID 720572)
Summary of the method: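 Compound effects on Parkin promoter activity were measured as NanoLuc luminescence after 24 h at 37 C. The neuronal reporter line also carried FLuc, which was read first. LOPAC compounds were tested at 7 concentrations, with normalization to DMSO (0%) and positive control (100%).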

[8] = qHTS for Activators of Parkin Expression: LOPAC Validation Assay (FLuc Reporter) (AID 720573)
Summary of the method: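 A neuronal cell line harbouring FLuc and NLuc reporters behind the Parkin promoter was exposed to compounds for 24 h. Firefly luciferase signal, measured after 10 min with detection reagent, was scaled to DMSO and positive-control wells.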

[9] = target: Peroxisome proliferator-activated receptor alpha (Homo sapiens) (UniProt Q07869); assay: qHTS assay for small molecule agonists of the peroxisome proliferator-activated receptor alpha (PPARalpha) signaling pathway (AID 651778); conditions: PathHunter PPARalpha complementation, chemiluminescence, 6 h; hits give high values; further: % of control where 0% means no effect
Summary of the method: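 Chemiluminescence from complemented enzyme reported PPARalpha activation in cells after 6 hr of compound treatment at 37 C. The detection reagent was incubated for 60 min at room temperature, and compounds were scored as agonists.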

[10] = qHTS assay for environmental chemicals that activate the Aryl hydrocarbon Receptor (AhR) signaling pathway (AID 651777); conditions: 1A2-DRE human hepatoma cells, luciferase, 24 h; activation: hits give high values; further: % of control where 0% means no effect; nearly all actives have a fitted effect of over 15% in size
Summary of the method: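 Luminescence read-out: One-Glo added for 30 min at RT after 24 hr compound treatment (37 C, 5% CO2) of human hepatoma cells expressing a DRE/CYP1A2 promoter–luciferase reporter; increased signal indicates AhR activation.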

Arylsulfatase A (Homo sapiens), sequence (P15289 whole entry, looked up): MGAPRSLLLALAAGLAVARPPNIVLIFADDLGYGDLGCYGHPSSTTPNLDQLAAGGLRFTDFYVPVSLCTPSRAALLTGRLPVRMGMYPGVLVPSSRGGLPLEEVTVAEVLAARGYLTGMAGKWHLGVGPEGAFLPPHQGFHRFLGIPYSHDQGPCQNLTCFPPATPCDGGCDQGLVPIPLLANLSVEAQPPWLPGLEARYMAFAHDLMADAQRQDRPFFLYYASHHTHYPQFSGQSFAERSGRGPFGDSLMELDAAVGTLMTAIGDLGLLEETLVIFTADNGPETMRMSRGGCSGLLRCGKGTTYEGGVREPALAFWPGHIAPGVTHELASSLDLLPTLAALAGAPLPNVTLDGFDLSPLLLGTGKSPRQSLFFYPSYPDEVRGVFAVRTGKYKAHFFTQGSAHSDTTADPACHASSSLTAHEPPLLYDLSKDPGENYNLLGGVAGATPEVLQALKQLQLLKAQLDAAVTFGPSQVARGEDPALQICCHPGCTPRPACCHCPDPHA
Peroxisome proliferator-activated receptor alpha (Homo sapiens), sequence (Q07869 whole entry, looked up): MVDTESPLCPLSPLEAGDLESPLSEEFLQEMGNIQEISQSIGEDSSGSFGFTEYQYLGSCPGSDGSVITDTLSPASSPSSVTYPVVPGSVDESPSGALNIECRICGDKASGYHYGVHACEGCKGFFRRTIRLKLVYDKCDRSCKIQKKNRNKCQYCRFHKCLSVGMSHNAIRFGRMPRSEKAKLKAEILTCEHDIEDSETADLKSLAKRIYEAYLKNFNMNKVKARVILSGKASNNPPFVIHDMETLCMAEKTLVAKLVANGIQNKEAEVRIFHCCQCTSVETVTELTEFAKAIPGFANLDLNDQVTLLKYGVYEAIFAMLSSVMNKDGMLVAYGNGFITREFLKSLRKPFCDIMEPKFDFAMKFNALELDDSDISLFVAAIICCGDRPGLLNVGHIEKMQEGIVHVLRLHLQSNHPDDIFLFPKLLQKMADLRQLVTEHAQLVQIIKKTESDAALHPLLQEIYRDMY
Tumor necrosis factor (Homo sapiens), sequence (P01375 whole entry, looked up): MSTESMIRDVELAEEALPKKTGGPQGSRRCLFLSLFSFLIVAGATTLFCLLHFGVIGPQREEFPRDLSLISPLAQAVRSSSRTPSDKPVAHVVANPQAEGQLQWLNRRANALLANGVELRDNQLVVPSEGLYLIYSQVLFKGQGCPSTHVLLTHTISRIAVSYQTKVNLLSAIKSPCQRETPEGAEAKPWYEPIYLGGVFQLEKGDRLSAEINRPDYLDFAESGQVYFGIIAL
Nuclear receptor ROR-gamma (Homo sapiens), sequence (P51449 whole entry, looked up): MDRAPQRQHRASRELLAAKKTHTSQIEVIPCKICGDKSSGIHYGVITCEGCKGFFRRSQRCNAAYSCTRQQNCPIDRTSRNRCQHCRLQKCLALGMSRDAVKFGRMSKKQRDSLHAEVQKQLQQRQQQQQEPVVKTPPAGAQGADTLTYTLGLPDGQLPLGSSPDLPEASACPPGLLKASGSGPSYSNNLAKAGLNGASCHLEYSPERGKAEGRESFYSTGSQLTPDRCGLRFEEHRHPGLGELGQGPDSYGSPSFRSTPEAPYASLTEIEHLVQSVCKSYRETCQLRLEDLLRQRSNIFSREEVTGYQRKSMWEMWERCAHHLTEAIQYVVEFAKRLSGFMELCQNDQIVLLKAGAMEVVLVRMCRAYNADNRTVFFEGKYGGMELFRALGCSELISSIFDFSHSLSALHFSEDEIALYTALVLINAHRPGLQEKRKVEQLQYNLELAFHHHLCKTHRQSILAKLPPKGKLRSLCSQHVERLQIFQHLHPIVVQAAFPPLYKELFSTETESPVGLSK

CCCCC(CC)COC(=O)c1ccccc1C(=O)O (configuration not stated)
inactive: Potency [1] | outcome [2] | outcome [3] | Potency [4]

NC(N)=NCCCCN=C(N)N
inactive: outcome [5] | outcome [6] | outcome [7] | outcome [8]

Cn1cnc2c(NCc3ccccc3)nc(NCCO)nc21
inactive: outcome [5] | outcome [6] | outcome [7] | outcome [8]

O=C(Oc1ccccc1)c1cccc(C(=O)Oc2ccccc2)c1
inactive: max response [9] 4.8%

Brc1ccc([C@H]2CN3CCSC3=N2)cc1
inactive: outcome [6] | outcome [7] | outcome [8]

O=[N+]([O-])c1ccc(-c2nc(-c3ccc(F)cc3)c(-c3ccncc3)[nH]2)cc1
inactive: outcome [5] | outcome [6] | outcome [7] | outcome [8]

CC(C)N(CCC(=O)c1ccc2ccccc2c1)Cc1ccccc1
inactive: outcome [5] | outcome [6] | outcome [7] | outcome [8]

Clc1ccc2c(c1)N=C(N1CCNCC1)c1ccccc1N2
inactive: outcome [5] | outcome [6] | outcome [7] | outcome [8]

O=C1NC(=O)/C(=C/c2ccc3c(c2)OC(F)(F)O3)S1
inactive: outcome [5] | outcome [6] | outcome [7]

CCN(CC)CCOc1ccc(/C(=C(\Cl)c2ccccc2)c2ccccc2)cc1
inactive: activation [10] -0.728% | max response [9] 11.1%

COc1ccccc1N1CCN(CCN2C(=O)CC3(CCCC3)CC2=O)CC1
inactive: outcome [5] | outcome [6] | outcome [7] | outcome [8]

CCN(CC)CCNC(=O)c1ccc(NS(C)(=O)=O)cc1
inactive: outcome [5]

O=C1NC(c2cccc([N+](=O)[O-])c2)=CCN1c1ccccc1O
inactive: outcome [5] | outcome [6] | outcome [7] | outcome [8]

COc1cccc2c1[C@@H]1CN(CCCCn3c(=O)[nH]c4c(sc5ncc(-c6ccccc6)nc54)c3=O)C[C@@H]1CO2
inactive: outcome [6] | outcome [7] | outcome [8]

C[N+](C)(C)CCO
inactive: outcome [5] | outcome [6] | outcome [7] | outcome [8]

Cc1nn(-c2ccccc2)c(C)c1/C=N/N1CCN(Cc2ccccc2)CC1
inactive: outcome [5] | outcome [6] | outcome [7] | outcome [8]

N[C@@H](Cn1ccc(=O)c(O)c1)C(=O)O
inactive: outcome [5] | outcome [6] | outcome [7] | outcome [8]
